According to PubChem BioAssay:

Tested on: Sonic hedgehog protein (Shh)
Test: small-molecule binders of Shh protein, primary screen, biochemical, small-molecule microarray, 635/667 nm fluorescence (AID 1151);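 further: Shh protein binding to compounds spotted on small-molecule microarray slides; score combines spot fluorescence intensity with signal-to-noise across triplicate slides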
Conditions: small-molecule microarray binding, 635 nm fluorescence; higher = more signal

SMILES | composite z-score
CCCC[C@@H](O)C1=C(C)Cn2c(=O)n(-c3ccccc3)c(=O)n2[C@H]1CO | 0.317
CCOC(=O)C[C@H]1[C@H](OC(=O)c2cc3ccccc3oc2=O)[C@@H](NC(=O)Cc2ccc(OC)cc2)c2cc(OCCCO)ccc2N1C(=O)Cc1ccc(OC)cc1 | 1.27
COC(=O)C1=CC(CCCO)=CC(c2ccc(CN3CCCC3)cc2)N(C)C=C1C(=O)OC (stereo unspecified) | -0.284
CCOC(=O)C[C@H]1[C@H](OC(=O)c2ccc(-c3ccccc3)cc2)[C@@H](NC(=O)c2ccc(-c3ccccc3)cc2)c2cc(OCCCO)ccc2N1C(=O)c1ccccc1 | 0.921
COc1ccc(C(=O)Nc2cccc(CN3C(=O)[C@]4(O[C@H](CC(=O)N(CCO)Cc5ccccc5)[C@@H]([Si](C)(C)c5ccc(OC)cc5)[C@@H]4C)c4ccccc43)c2)cc1 | 1.48
O=C(N1CCOCC1)[C@]1(CCS(=O)(=O)c2ccccc2)N=C(c2ccc(OCCCO)cc2)O[C@@H]1c1ccccc1 | -0.19
CC(C)c1ccc(NN2C(C(O)c3ccccc3)C=CC3C(=O)N(c4ccccc4)C(=O)C32)cc1 (stereo unspecified) | -0.983
COc1ccc([Si](C)(C)[C@H]2[C@H](CC(=O)N3CCC[C@H]3CO)O[C@@]3(C(=O)N(C)c4c(Br)cc(C)cc43)[C@@H]2C)cc1 | 1.6
COCCCNC(=O)[C@]1(Cc2ccccc2N=[N+]=[N-])N=C(c2ccc(OCCCO)cc2)O[C@@H]1c1ccccc1 | -0.223
[N-]=[N+]=NCc1ccccc1[C@H]1OC(c2ccc(OCCCO)cc2)=N[C@@]1(Cc1ccccc1N=[N+]=[N-])C(N)=O | 0.183
C=CC[C@]1(C(=O)NCC(O)CO)N=C(c2ccc(OCCCO)cc2)O[C@H]1c1ccccc1CN=[N+]=[N-] (stereo partly specified) | -0.803
C[C@]1(C(=O)NC2CC2)c2ccccc2C(=O)N(Cc2cc(F)cc(C(F)(F)F)c2)[C@H]1c1ccc(CO)cc1 | 1.62
CC(C)N1CC=CC23O[C@@H]4/C=C\CCCOC(=O)C4[C@H]2C(=O)N(C(C)CO)[C@@H]3C1=O (stereo partly specified) | -0.413
CCOC(=O)C[C@H]1[C@H](OC(=O)c2ccccc2-c2ccccc2)[C@@H](NC(=O)CC(C)C)c2cc(OCCCO)ccc2N1C(=O)c1ccccc1 | 1.51
CN(C)CCCCNC(=O)[C@H]1C[C@H]2C(=O)N[C@@H](CCCCN(C)C)C(=O)N2[C@H]1c1ccc(O)cc1 | 1.29
CC(CO)N1C(=O)[C@@H]2[C@H]3C(=O)OCC=C[C@H]3OC23C=CCN(c2ccc4ccccc4c2)C(=O)[C@@H]13 (stereo partly specified) | -1.19
CC(C)N1C(=O)[C@@]2(Cc3ccccc31)c1ccccc1C(=O)N(Cc1ccccc1)[C@H]2c1ccc(CO)cc1 | 0.462
CCOC(=O)C1=CC[C@@H](c2ccccc2)N(S(=O)(=O)c2ccc(C)cc2)[C@@H]1C#N | -0.0766

SMILES | composite z-score
COc1ccc([Si](C)(C)[C@@H]2[C@@H](CC(=O)N(CCO)Cc3ccccc3)O[C@]3(C(=O)N(Cc4cccc(I)c4)c4ccccc43)[C@H]2C)cc1 | 1.79
CO[C@H]1O[C@H](CO)[C@@H](OC(=O)CCc2ccccc2)[C@@H]2OC(=O)[C@@H](Cc3ccc4ccccc4c3)C/C=C/C[C@H](Cc3ccc4ccccc4c3)C(=O)O[C@@H]12 | -0.657
O=C1O[C@H](c2ccccc2)[C@H](c2ccccc2)N2[C@H]1[C@@H](C(=O)O)[C@]1(C(=O)Nc3ccccc31)[C@H]2c1ccc(OCCO)cc1 | 0.98
O=C1c2ccccc2[C@@]2(Cc3ccccc3N(CC(F)(F)F)C2=O)[C@H](c2ccc(CO)cc2)N1Cc1ccccc1 | 1.82
COCCCNC(=O)[C@@]1(Cc2ccccc2I)c2ccccc2C(=O)N(C2CCCCC2)[C@H]1c1ccc(CO)cc1 | 1.04
COCCOC(=O)N1C(=O)[C@@]2(c3cc(C#CC4(O)CCCCCC4)ccc31)[C@H](C(N)=O)[C@H]1C(=O)O[C@H](c3ccccc3)[C@H](c3ccccc3)N1[C@@H]2c1ccc(OCCO)cc1 | 1.24
CCCNC(=O)[C@@]1(Sc2ccc(C)cc2)CC(=O)N(Cc2cc(C(F)(F)F)cc(C(F)(F)F)c2)[C@@H]1c1ccc(CO)cc1 | -0.0508
C=C(CCCC)/C(=C/C[C@@H](OC(C)=O)c1cccc(OCCO)c1)c1cc(C(=O)OC)ccc1OC | 1.48
Cc1cccc([C@H]2C[C@H]3C(Br)=C[C@@]2(CO)C(=O)[C@]32CO2)c1 | 0.462
CCCCN1CC=CC23O[C@@H]4/C=C\CCCOC(=O)C4[C@H]2C(=O)N(CCCCCCO)[C@@H]3C1=O (stereo partly specified) | 0.145
C=CCNC(=O)[C@@H]1[C@H]2C(=O)O[C@H](c3ccccc3)[C@H](c3ccccc3)N2[C@H](c2ccc(OCCO)cc2)[C@@]12C(=O)N(C(=O)OCCOC)c1ccccc12 | 0.957
COc1ccc(C(=O)Nc2ccc(CN3C(=O)[C@]4(O[C@H](CC(=O)N(CCO)Cc5ccccc5)[C@@H]([Si](C)(C)c5ccc(OC)cc5)[C@@H]4C)c4ccccc43)cc2)cc1 | 1.94
COC(=O)Cn1c(C(=O)N(C)C)cc2c1C[C@H]1CN(C(=O)c3ccccc3)[C@@](Cc3ccccc3)(C(=O)OC)[C@@H]21 | -0.535
CO[C@H]1O[C@H](CO)[C@@H](OC(=O)Nc2cccc(F)c2)[C@H](OC(=O)Nc2ccc3c(c2)OCO3)[C@@H]1OC(=O)Nc1ccc2c(c1)OCO2 | 0.519
COC(=O)[C@@]1(Cc2ccc(F)cc2)[C@H]2c3cc(C(=O)N(C)C)n(Cc4cccc5ccccc45)c3C[C@H]2CN1C(=O)c1ccccc1 | -0.685
CCOC(=O)C[C@H]1[C@H](OC(=O)Cc2ccc3c(c2)OCO3)[C@@H](NC(=O)CC(C)C)c2cc(OCCCO)ccc2N1C(=O)c1ccc2ccccc2n1 | 0.458
O=C1O[C@H](c2ccccc2)[C@H](c2ccccc2)N2[C@H]1[C@@H](C(=O)N1CCN(c3ncccn3)CC1)[C@]1(C(=O)Nc3ccc(C#CC4(O)CCCCCC4)cc31)[C@H]2c1ccc(O)cc1 | 1.93
COC(=O)C[C@H]1O[C@]2(C(=O)N(C)c3ccccc32)[C@@H](C)[C@@H]1[Si](C)(C)c1ccccc1 | 1.65
